Laboratory results as given in PubChem BioAssay.
Values without a mark were called inactive. The rule behind the calls is not given here.

Assay: blockers of DNA damage checkpoint Chk1 activation – imaging, HeLa, hydroxyurea, phospho-Chk1 nuclear intensity, primary screen (AID 1187); note: test concentration not given here
Conditions: hydroxyurea-induced phospho-Chk1 immunofluorescence imaging, higher = more signal

SMILES | z-score
COC(=O)[C@@]1(Cc2ccc(F)cc2)[C@H]2c3cc(C(=O)N(C)C)n(C)c3C[C@H]2CN1C(=O)c1ccccc1 | 0.633
C=C(CCCC)C(=O)CC[C@H](OC(=O)c1ccccc1-c1ccccc1C(=O)O)c1ccc(OCCO)cc1 | -0.0839
N#Cc1ccc(NN2C(C(O)C3CC=CCC3)C=CC3C(=O)N(c4ccccc4)C(=O)C32)cc1 (stereo not given) | 0.22
CCCC=C(CCC)[C@@H](NC(=O)OCC(C)C)c1ccc(C(=O)OC)cc1 | -0.598
O=C(NCC(O)CO)[C@@]1(CCS(=O)(=O)c2ccccc2)N=C(c2ccc(OCCCO)cc2)O[C@H]1c1ccccc1 (stereo not given in full) | -0.282
C=C(COC)C(=O)CC[C@@H](OC(=O)c1ccccc1-c1ccccc1C(=O)O)c1ccc(OCCO)cc1 | 0.0533
CC(C)C(CO)N1C(=O)[C@@H]2C3C(=O)OCCC/C=C\[C@H]3OC23C=CCN(Cc2ccccc2)C(=O)[C@@H]13 (stereo not given in full) | -0.842
CN(C)CCCNC(=O)[C@@]1(C)c2ccccc2C(=O)N(Cc2ccc(OC(F)(F)F)cc2)[C@H]1c1ccc(CO)cc1 | 0.0436
CO[C@H]1O[C@H](CO)[C@@H](OC(=O)Nc2ccccc2-c2ccccc2)[C@H](OC(=O)Nc2ccccc2)[C@H]1OC(=O)Nc1ccccc1 | -0.15
COC(=O)C(CC#Cc1ccc2c(c1)[C@]1(C(=O)N2)[C@H](C(=O)NC[C@H](O)c2ccccc2)[C@H]2C(=O)O[C@H](c3ccccc3)[C@H](c3ccccc3)N2[C@@H]1c1ccccc1OCCO)C(=O)OC | 0.0197
